Sampled rows, rich in hits. Any-hit rate of the full collection: about 4.1%.
TWEAK Fn14 block = blocks TWEAK-Fn14 interaction in a reporter cell assay; TWEAK-stimulated Fn14 reporter cells, luciferase luminescence, 8 h; inhibition, % at 10 µM; 360,000 tested, 2% active; in the data active = inhibition above about 50%
TRPM1 prom inh = reduces MITF-dependent TRPM1 promoter luciferase signal. inhibition, % at 12.5 µM. 330,000 tested, 0.83% active. SK-MEL-5 TRPM1 promoter luciferase, 24 h. AID 488899;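 active = mean inhibition across replicates of 60% or more, whatever share of single replicates reaches that level; inconclusive = some that reach 60%, reason not given; inactive = mean inhibition across replicates below 60%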
LMP1 NFkB inh = reduces LMP1-driven NF-kappaB luciferase signal | inhibition, % at 12.5 µM | AID 504558 | LMP1-induced NF-kappaB luciferase reporter cells, luminescence | 350,000 tested, 0.69% active; in the data active = inhibition above about 41%; inconclusive = no clear call, values can overlap the other calls;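 also: 0% = neutral control wells and 100% = reference inhibitor control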
TROY NFkB inh = TROY signaling inhibition; inhibition, % at 10 µM; 360,000 tested, 0.98% active; Q293 LMP1-TROYcd NF-kB luciferase reporter, 4 h;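 active = compounds whose plate-normalised and pattern-corrected inhibition of the luciferase reporter signal at the single screening dose is 50% or more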
Peg3 promoter = Peg3 promoter activity inhibition; HeLa PEG-Prom luciferase reporter, luminescence, overnight; inhibition, % at 20 µM; 360,000 tested, 1.7% active; AID 588405;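 active = inhibition of at least 50% at 20 µM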
Shn3 3UTR inh = Schnurri-3 reporter inhibition in Clone20 osteoblasts | inhibition, % at 12.5 µM | AID 588674 | 360,000 tested, 0.52% active | Clone20 osteoblast Shn3 3'UTR firefly luciferase, 24 h;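 active = mean inhibition of at least 75% with every replicate also reaching 75%; inconclusive = mean inhibition at least 75% but some replicate below; inactive = mean inhibition below 75%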;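 also: 0% = median of neutral control wells and 100% = pilot-screen positive control compound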
* hit, by the source's call; ? = inconclusive; . = no result shown.

SMILES	TWEAK Fn14 block	TRPM1 prom inh	LMP1 NFkB inh	TROY NFkB inh	Peg3 promoter	Shn3 3UTR inh
CS(=O)(=O)N(CCc1ccccc1)CC(=O)N1CCN(c2ccccc2F)CC1	84*	3	-13	-14	21	27
N/C(=N\c1nc2ccccc2o1)NC(=O)/C=C/c1ccccc1	55*	-14	13	40	-44	22
N/C(=N\S(=O)(=O)c1cc(C(F)(F)F)cc(C(F)(F)F)c1)c1ccncc1	-9	-3	3	4	13	3
CCCc1sc(N/N=C/c2ccccn2)nc1-c1ccc(F)cc1	-20	63*	63*	-9	-42	77
OCCOCCn1c(C2CCCN2c2nc(-c3ccc(F)cc3)cs2)nc2cc(Cl)c(Cl)cc21 (centres undefined)	13	11	-7	8	8	-11
CC(=O)Nc1ccc(NC(=O)C(F)(F)F)cc1	-4	2	2	2	1	-12
O=C(c1ccc(OC2CCN(Cc3ccccn3)CC2)cc1)N1CCCC(O)C1 (centres undefined)	6	-4	-4	-2	11	10
CCOC(=O)C1(C)NC(c2ccc(OC)cc2OC)C2C(=O)N(CC)C(=O)C21 (centres undefined)	0	-16	2	-20	1	10
Cn1c(=O)n(C)c2cc(NC(=O)CSc3nc4ccccc4c(=O)[nH]3)ccc21	21	-13	-1	-6	18	23
Cc1ccc(S(=O)(=O)Nc2ccc(Cl)cc2)cc1NC(=O)Cn1cnc2c1c(=O)n(C)c(=O)n2C	89*	9	-3	43	6	16
C=CC(=O)N1C/C(=C/c2ccccc2)C(=O)/C(=C\c2ccccc2)C1	105*	97*	85*	73*	106*	97*
Cc1cc(OCC(=O)N(C)C2CCCCC2)ccc1Cl	39	-40	-26	66*	-199	-56
CCN(CC)C1CCN(C(=O)c2cc(COc3ccc(F)cc3Cl)on2)C1 (centres undefined)	-2	-6	-11	-23	-22	-31
Cc1onc(-c2c(F)cccc2Cl)c1C(=O)OCn1nnc2ccccc2c1=O	0	6	-6	2	15	19
COC(=O)CCC(C(=O)CN1C(=O)c2ccccc2C1=O)N1C(=O)c2ccccc2C1=O (centres undefined)	-8	9	4	-1	-2	14
CCOC(=O)[C@@H]1[C@H]2COc3cc(OC)ccc3[C@@H]2N2C(=O)N(c3ccc(C(F)(F)F)cc3)C(=O)[C@@]12C	-10	-8	0	2	13	8
Cc1cc(=O)c2c([nH]1)c(C)cc1[nH]c(C)c(C)c12	8	1	-3	4	8	-5
Nc1cc(OC(=O)c2cccs2)nn1S(=O)(=O)c1ccc(F)cc1	6	-12	3	3	8	11
O=C(c1ccc(CSc2ccc(Cl)cc2)o1)N1CCOCC1	-16	.	.	-16	-55	-1
COC(=O)C1=C(C(=O)OC)[C@@H]2N(Cc3ccccc3)c3ccccc3[C@@]23C[C@@H](C(=O)OC)N(C(=O)c2cccs2)C3=N1	61*	2	5	29	81*	5
Cc1ccc(S(=O)(=O)Nc2ccc3c(c2)OCCO3)cc1C	87*	13	23	80*	-40	12
N#Cc1ccc(NC(=O)CSc2cn[nH]n2)cc1	90*	-5	-2	-3	-2	1
O=C(Nc1ccc(-n2ccc(C(F)(F)F)n2)cc1)Nc1cccc(Cl)c1	72*	-56	1	34	-113	56
O=C1C(Cl)=C(N2CCC(C(=O)O)CC2)C(=O)c2ccccc21	14	45	-6	12	5	-8
Oc1ccc(-c2cnc3ccccc3n2)cc1	3	-99	3	-57	-217	-62
SMILES	TWEAK Fn14 block	TRPM1 prom inh	LMP1 NFkB inh	TROY NFkB inh	Peg3 promoter	Shn3 3UTR inh
O=C(N/N=C/c1ccc(Cl)cc1Cl)c1ccncc1	-5	-13	6	3	3	-2
CC1CN(C(=O)Nc2ccc(F)cc2)C2(CCCCCC2)O1 (centres undefined)	7	-8	4	5	12	14
OCc1nc2ccccc2n1CCCc1ccccc1	-34	.	8	0	-26	-20
Cc1cc(Oc2nc3ccccn3c(=O)c2/C=C(\C#N)C(=O)NC2CCS(=O)(=O)C2)ccc1Cl (centres undefined)	14	16	16	-3	66*	8
CCc1nc(CNC(=O)C2CCC(=O)N(Cc3cccc(OC)c3)C2)no1 (centres undefined)	-11	10	7	-23	16	-2
CCOc1ccccc1N(CC(=O)N1CCCC1)S(C)(=O)=O	11	3	49*	6	14	-12
COc1cccc(CN(C(=O)Cc2c[nH]c3ccccc23)C(C(=O)NC2CCCCC2)c2cccs2)c1 (centres undefined)	53*	15	1	13	48	27
CCS(=O)(=O)c1ncc(Cl)c(C(=O)Nc2ccc(C)cc2)n1	90*	70*	-48	67*	101*	82
C[C@H](CO)N1C[C@H](C)[C@@H](CN(C)Cc2ccccn2)Oc2ncc(-c3ccccc3)cc2C1=O	0	.	2	5	-18	3
CC1(C)Cc2c(sc(NC(=O)COc3ccc(Cl)cc3Cl)c2C(N)=O)C(C)(C)N1	-1	-6	-11	-11	34	2
COC(=O)c1sccc1NC(=O)COc1ccc(Cl)cc1Cl	-17	-7	-9	-37	-50	-27
CCc1ccc(NC(=O)c2ccc3c(=O)n4c(nc3c2)CCCCC4)cc1	-1	-23	8	14	-79	0
O=[N+]([O-])c1ccccc1OCCN1CCOCC1	-6	-9	-5	-15	-8	23
COc1ccc(C(CC(=O)N2CCOCC2)C(C)C)cc1 (centres undefined)	80*	-10	-10	0	-2	-4
CC(=O)Nc1ccc(NC(=O)CSc2nc(C)nc3sc(C)c(C)c23)cc1	-37	8	2	-6	20	10
C=CCN1C(=O)c2ccc(C(=O)N(CC)CC(=O)Nc3ccc(OC)cc3)cc2C1=O	9	-35	-9	-10	-10	-6
CCCCCCC(=O)Nc1ccc(C(=O)N/N=C/c2cccnc2)cc1	12	-1	-9	4	9	-4
Cc1cc(C)c(C)c(S(=O)(=O)ON2C(=O)c3ccccc3C2=O)c1C	3	32	0	6	89*	65
O=C(O)c1ccc(C(=O)O)c(C(=O)c2ccc(NC(=O)c3ccccc3)cc2)c1	-1	12	60*	-3	1	-8
Cc1ccc(S(=O)(=O)N2CCCCC2)cc1NS(=O)(=O)c1ccccc1F	-6	6	7	-1	0	95*
c1ccc(CNc2nc(NCCOc3ccccc3)c3sccc3n2)cc1	50	.	.	42	19	68
O=C(C#Cc1ccccc1)c1ccccc1	76*	.	-3	37	100*	99*
O=C(C1=C[C@H](c2ccc(Br)cc2)C[C@H](OCCCCO)O1)N1CCN(Cc2ccccc2)CC1	7	.	0	-2	12	20
C=C(C)CN(CC)C(=O)Cn1cnc2c(oc3ccccc32)c1=O	-11	-5	-5	54*	-10	-15

Compound activity deposited in PubChem by several laboratories.
